From PubChem BioAssay AID893 (National Center for Advancing Translational Sciences (NCATS), 2007)
Hit rate of the full screen: of about 75,000 compounds, about 5,700 (7.6%) were called active. About 7% were inconclusive and are not listed. Many of the other results were omitted from the sample, so actives are more common in it than they were. Unmarked numbers belong to inactive results. Calls follow the shape of the dose curve; as a rule, active = well fitted inhibition curve with a large enough effect; inconclusive = small, poorly fitted or top-dose-only effect; inactive = no such curve, though single readings can be large or run the other way.

target: 3-hydroxyacyl-CoA dehydrogenase type-2 (Homo sapiens) (UniProt Q99714); assay: qHTS Assay for Inhibitors of HSD17B4, hydroxysteroid (17-beta) dehydrogenase 4; details: recombinant HSD17B10, NADH fluorescence kinetic; series mostly up to 57.1 µM; activity change, negative = inhibition: at the top concentration;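 also: the protocol describes HADH2 (HSD17B10) and not the HSD17B4 of the title; nearly all actives have a fitted effect of over 70% in size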
How it was run: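 Enzyme plus compound, 15 min room temperature; substrate mix added (NAD+ 1 mM, beta-hydroxybutyryl-CoA 90 uM final); plates read kinetically for NADH fluorescence. HADH2 was His-tagged, E. coli-derived, 20 nM.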
% is scaled to controls: 0 for no effect and ±100 for the full control effect; potency is read from the fitted curve at half-maximal effect.

Row | SMILES | activity change, negative = inhibition | Potency
1 | COc1ccc(OC)c(CNC(=O)CCc2nc(-c3cccs3)no2)c1 | 4.41% | –
2 | O=C(C1CCCO1)N1CCC(c2nc3ccccc3[nH]2)CC1 (stereo unspecified) | -27% | –
3 | CCOc1ccc(-c2nnc3ccc(SC)nn23)cc1 | -6.07% | –
4 | Cc1ccc(S(=O)(=O)N2CCC(C(=O)OCC(=O)N3CC(=O)Nc4ccccc43)CC2)cc1 | 9.91% | –
5 | O=C(CS(=O)(=O)Cc1ccccc1)NCC1CCCO1 (stereo unspecified) | 2.9% | –
6 | CN(C)CCCn1c(N)c(C#N)c2nc(C#N)c(C#N)nc21 | – | 25.1 µM (active)
7 | CC(C)c1ccc(-c2nn[nH]n2)cc1 | 5.91% | –
8 | COc1ccc(Oc2ncc3nc(C)c(=O)n(-c4ccccc4)c3n2)cc1 | 4.75% | –
9 | COc1ccc2c(CC(=O)Nc3nnc(C4CC4)s3)coc2c1 | – | 25.1 µM (active)
10 | N#Cc1c2c(c(N3CCN(CCO)CC3)n3c1nc1ccccc13)CCCC2 | -18.5% | –
11 | COc1cc(NC(=O)N2CCOCC2)cc(OC)c1 | 5.87% | –
12 | COc1ncc2nc(-c3ccc(Cl)cc3)c(=O)n(C)c2n1 | – | 31.6 µM (active)
13 | COc1ccc(-c2nc(SCC(=O)N3CCOCC3)n[nH]2)cc1 | 7.74% | –
14 | COC(=O)CSc1nc(C2CC2)nc2ccccc12 | 1.28% | –
15 | O=C1CC2(CCCCC2)Oc2ccc(OCC(=O)N3CCOCC3)cc21 | – | 31.6 µM (active)
16 | CC(NC(=O)CN1CCN(Cc2ccc(Cl)cc2)C1=O)c1ccc2c(c1)OCCO2 (stereo unspecified) | 4.76% | –
17 | C/C(=C\C(=O)c1cccnc1)Nc1ccc(C)c(C)c1 | -6.77% | –
18 | O=c1cc(-c2ccccc2)[nH]c2nc(Cl)ccc12 | – | 7.94 µM (active)
19 | CCc1c(O)nc(SCC(=O)N2CCCCC2)n(-c2ccccc2C)c1=O | 7.14% | –
20 | CSc1ccc(-c2c(C#N)c(N)nc3c2c(C)nn3-c2ccccc2)cc1 | – | 31.6 µM (active)
21 | CN1CCN(c2ncc3nc(-c4ccc(Cl)cc4)c(=O)n(-c4ccccc4)c3n2)CC1 | – | 25.1 µM (active)
22 | CO[C@H]1COC(=O)[C@@H](OCc2ccccc2)/C=C\[C@H](C)[C@@H](OC)COC(=O)[C@H](OCc2ccccc2)/C=C\[C@@H]1C | -0.999% [at 11.4 µM] | –

Row | SMILES | activity change, negative = inhibition | Potency
23 | O=C(Cn1nnc(-c2ccc(CN3CCOCC3)cc2)n1)NC1CCCCC1 | -1.05% | –
24 | CC(=O)N1CCC(C(=O)Nc2nc(-c3ccccc3)ns2)CC1 | – | 10 µM (active)
25 | COc1cccc(OC)c1C(=O)Nc1nnc(C(C)C)s1 | -1.6% | –
26 | O=c1c(-c2ccc(F)c(F)c2)nc2cncnc2n1-c1ccccc1 | -28% | –
27 | Cc1ccc2oc(=O)ccc2c1 | 3.68% | –
28 | O=C(CCCN1C(=O)C2C3C=CC(C3)C2C1=O)N1CCN(c2ccccc2)CC1 (stereo unspecified) | -2.22% | –
29 | CCOC(=O)CN1C(=O)C(O)(CC(=O)c2ccccn2)c2ccccc21 (stereo unspecified) | -5.79% | –
30 | COc1ccc(OC)c([C@H](O)CNC(=O)CN)c1 | 0.323% [at 25.6 µM] | –
31 | Cc1ncn(C23CC4CC(CC(O)(C4)C2)C3)n1 | 12.4% | –
32 | Cc1cc(C)cc(N(C(C)C(=O)Nc2c(C)n(C)n(-c3ccccc3)c2=O)S(C)(=O)=O)c1 (stereo unspecified) | 9.82% | –
33 | Cn1c(=O)c2c(nc(CN3CCOCC3)n2Cc2ccccc2)n(C)c1=O | 3.8% | –
34 | FC(F)(F)c1cc(-c2cccs2)nc(NCc2ccco2)n1 | – | 31.6 µM (active)
35 | COC(=O)c1c(NC(=O)c2cccs2)sc2c1CCCC2 | – | 31.6 µM (active)
36 | COc1ccc(N(CC(=O)NC2CCCCCCC2)S(=O)(=O)c2c(C)nn(C)c2C)cc1 | -1.12% | –
37 | CCOC(=O)CSC1=C(C#N)C(c2ccco2)C(C(=O)OCc2ccccc2)=C(C)N1 (stereo unspecified) | 32.8% | –
38 | COc1ccccc1Cn1c(=S)[nH]c2cc(C(=O)N3CCN(C)CC3)ccc2c1=O | 0.149% | –
39 | Cc1cc(NC(=O)CN2CCC(O)(c3cccc(F)c3)CC2)no1 | -0.59% | –
40 | CCOc1ccc2nc(NC(=O)CSc3nc4c(c(=O)n(C)c(=O)n4C)n3CC)sc2c1 | -2.72% | –
41 | CC(C)(O/N=C(\C(=O)N[C@@H]1C(=O)N2C(C(=O)[O-])=C(C[n+]3ccccc3)CS[C@@H]12)c1csc(N)n1)C(=O)O | – | inactive
42 | O=C(Nc1cccc2c1CCCC2)C1CCN(C(=O)NC2CCCCC2)CC1 | -3.12% | –
43 | Cc1nnc(SCC(=O)Nn2cnnc2)s1 | 2.74% | –
44 | Cc1cccc(Br)c1 | 2.64% | –

Row | SMILES | activity change, negative = inhibition | Potency
45 | O=c1ccn(Cc2ccccc2Cl)cc1 | 0.809% | –
46 | COC(=O)[C@@H]1C[C@@]2(O)[C@H](O)[C@H](O)[C@H](O)C[C@H]2N1CC1CCCCC1 | 6% | –
47 | O=C(c1ccccc1-c1ccccc1)N1CCOCC1 | 8.37% | –
48 | COC(=O)CCNc1ccc2c(c1)OCCO2 | -2.43% | –
49 | CC(=NCC1CCCO1)c1c(O)[nH]c(=O)[nH]c1=O (stereo unspecified) | 1.09% | –
50 | CN1CCN(c2cc(=O)n(-c3ccc(Cl)cc3)c(=O)[nH]2)CC1 | -5.62% | –
51 | CCCOc1ccc(C2c3c(oc4cc(C)c(C)cc4c3=O)C(=O)N2CCCN2CCOCC2)cc1 (stereo unspecified) | -7.43% | –
52 | COCCn1c(=O)c(-c2ccc(OC)cc2)nc2cnc(Oc3cccc(Cl)c3)nc21 | -646% [at 57.1 µM, above what the read-out allows, likely interference] | –
53 | N#Cc1cccc(-c2nc3cnc(N4CCNCC4)nc3n(C3CC3)c2=O)c1 | – | 3.98 µM (active)
54 | CCOc1ccc(OCC)c(NC(=O)C2CCN(S(=O)(=O)c3c(C)noc3C)CC2)c1 | -2.37% | –
55 | CC(c1cccnc1)N(CCN(C)C)C(=O)Nc1ccc(Cl)c(Cl)c1 (stereo unspecified) | 5.22% | –
56 | CN1CC(=O)N=C1N | -0.833% | –
57 | O=C1CCCN1CCCNc1ncnc2c1[nH]c1ccccc12 | – | 31.6 µM (active)
58 | Cn1c(=O)n(C)c2cc(C(=O)Nc3ccc4c(c3)OCO4)ccc21 | 5.94% | –
59 | CCCc1nc2c(C)cc(-c3nc4ccccc4n3C)cc2n1Cc1ccc(-c2ccccc2C(=O)O)cc1 | – | 31.6 µM (active)
60 | Cc1nc2cc(S(=O)(=O)C(F)(F)F)ccc2s1 | -3.67% | –
61 | Cc1cc(C)cc(C#CC2C=CC(Oc3ccc(C4CCCC4)cc3)C(CO)O2)c1 (stereo unspecified) | 4.3% [at 11.4 µM] | –
62 | O=C(NCc1ccccn1)Nc1ccc(F)cc1 | 7.82% | –
63 | CCCCn1c(SCC(=O)N2CCC(C(=O)OCC)CC2)nc2cc(S(N)(=O)=O)ccc21 | – | inactive
64 | COCCCn1c2nc3ccccc3nc2c2c(=O)n(Cc3ccc(Cl)cc3)c(C)nc21 | – | 2 µM (active)
65 | O=C(NCc1ccccn1)c1cnc2sccn2c1=O | – | 25.1 µM (active)
66 | O=C(c1cc(-c2cccs2)on1)N1CCCCC1 | -2.58% | –

Row | SMILES | activity change, negative = inhibition | Potency
67 | O=C(COc1ccc2oc3c(c2c1)CCCC3)Nc1ccccn1 | 5.38% | –
68 | Cc1ccc(NC(=O)C2CCCN(S(=O)(=O)c3c(C)noc3C)C2)c(C)c1 (stereo unspecified) | -2.12% | –
69 | COc1cccc(Nc2nnc(SCC(=O)N3CC(C)OC(C)C3)s2)c1 (stereo unspecified) | -1.19% | –
70 | CC(Cc1ccccc1)C(=O)N(C)Cc1ccccc1 (stereo unspecified) | -7.16% | –
71 | O=C(O)c1ccc(NC(=O)C2CCCCC2)cc1 | -7.75% | –
72 | COc1ccc(C2CC(=O)c3c(O)cc(OC4OC(COC5OC(C)C(O)C(O)C5O)C(O)C(O)C4O)cc3O2)cc1O (stereo unspecified) | 1.68% | –
73 | COc1c(C(=O)N2CCCC2)ccc2ccccc12 | 4.92% | –
74 | COc1ccc(CC(=O)c2ccc(O)cc2O)cc1OC | -8.11% | –
75 | O=C1c2ccccc2C(=O)N1CCCSc1ccccc1 | -1.64% [at 11.4 µM] | –
76 | COc1ccc(C(=O)NCc2cn3ccccc3n2)cc1 | – | 31.6 µM (active)
77 | O=C(CSc1nnc2ccccn12)c1ccccc1 | -4.02% | –
78 | O=C(Nc1ccccc1N1CCCCC1)c1cccc(F)c1 | -4.57% | –
79 | O=C(O)CCC(=O)NCc1ccc2[nH]c3c(c2c1)CCCC3 | -16.9% | –
80 | COc1ccccc1C(=O)Oc1ccc(N2C(=O)CCC2=O)cc1 | -11.2% | –
81 | CC(C)OCCCNc1ncnc2c1[nH]c1ccc(F)cc12 | – | 25.1 µM (active)
82 | CCOC(=O)c1sc(=S)n2c1[nH]c(=O)c1ccc(C(=O)OC)cc12 | – | 20 µM (active)
83 | O=C1CN(C(=O)COC(=O)C2CC(=O)N(Cc3ccco3)C2)c2ccccc2N1 (stereo unspecified) | -2.17% | –
84 | Cc1ccc2nc(NC3=NCN(CCc4ccccc4)CN3)nc(C)c2c1 | 3.14% | –
85 | CCOC(=O)CSc1nnc(CNC(=O)c2ccco2)n1-c1ccc(F)cc1 | -1.04% | –
86 | CC1C(O)CC2C(C(=O)O)=CO[C@@H](O[C@H]3OC(CO)C(O)C(O)C3O)C21 (stereo partly specified) | -1.35% | –
87 | Cc1ccc(C)c(NS(=O)(=O)c2cc(Br)cnc2N)c1 | 6.31% | –
88 | Cc1occc1C(=O)Nc1nnc(C2CCCCC2)s1 | 0.212% | –

Row | SMILES | activity change, negative = inhibition | Potency
89 | CC1CCCCN1CCCNC(=O)c1ccc(-n2c(=O)c(=O)[nH]c3ccccc32)cc1 (stereo unspecified) | 5.61% | –
90 | COCC(=O)Nc1nnc(COc2ccccc2)s1 | -1.86% | –
91 | O=c1[nH]nc(Cc2ccccn2)c2ccccc12 | 4.64% | –
92 | Brc1cc(Br)c(Oc2cc(Br)c(Br)cc2Br)cc1Br | -9.08% | –
93 | Cc1nnc(SCC(N)=O)n1CC1CCCO1 (stereo unspecified) | 16% | –
94 | O=c1c2[nH]c3ccc(Cl)cc3c2ncn1Cc1ccccn1 | -4.52% | –
95 | CCCCN(CC)CCCNC(=O)CS(=O)(=O)Cc1nc(-c2cccc(OC)c2)oc1C | -8.92% | –
96 | Cc1cccc2cc(CN(Cc3nnnn3Cc3ccccc3)C3CCCC3)c(=O)[nH]c12 | – | 31.6 µM (active)
97 | Cn1c2c(c(=O)n(C)c1=O)C(c1ccc(O)cc1)Nc1ccccc1O2 (stereo unspecified) | -8.25% | –
98 | Cc1cc(C(F)(F)F)nn1-c1nc(-c2ccco2)cc(C(F)(F)F)n1 | – | 31.6 µM (active)
99 | CCOc1ccccc1N(CC(=O)Nc1ccccc1C(=O)OC)S(C)(=O)=O | -13.6% | –
100 | CCOC(=O)C1CCCN(C(=O)CN(c2ccc(OC)cc2)S(=O)(=O)c2c(C)noc2C)C1 (stereo unspecified) | – | inactive
101 | N[C@H](C(=O)O)c1ccc(C(=O)O)c(O)c1 | – | 39.8 µM (active)
102 | COc1ccc(C(=O)N/N=C2/C(=O)c3c(C)cc(C)cc3CC2(C)C)cc1 | 12.3% [at 11.4 µM] | –
103 | COc1ccc2[nH]cc(CCNc3ncnc4ccc(-c5ccc(C(=O)N(C)C)cc5)cc34)c2c1 | 5.12% | –
104 | CCOC(=O)c1nc(N)sc1C(=O)OCC | 4.19% | –
105 | CCOc1ccccc1C1C(C(=O)OC)=CN(C)C=C1C(=O)OC | – | 25.1 µM (active)
106 | O=C(c1cc(-c2cccc(O)c2)on1)N1CCc2ccccc2C1 | -24.6% | –
